Values joined by “and” are separate entries in the source; they are usually repeats but may differ in a detail not shown here. Identical values can stand only once. Hit rate of the full screen: of about 5,500 compounds, about 2,000 (36%) were called active. Inconclusive results (about 18%) are left out. No stated cut-off is given here; in the data, active means normalized growth mostly below about 0.91 (no sharp cut-off); inconclusive means no clear call, values can overlap the other calls; inactive means mostly above about 0.92. Some of the results follow.
Test: chemical genetic growth profiling, strain panel (AID 1159580);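 further: tested at 20 µM; growth read once vehicle control cultures reached saturation at 30 °C; 1 = growth at the plate median or of vehicle wells; lower values mean less growth of the strain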
Conditions: S. cerevisiae deletion strains, growth OD

Measured: normalized growth

NNCCc1ccccc1
inactive: locus YAL013W, strain DEP1, hits give low values 1 | locus YAL021C, strain ccr4, hits give low values 1.01 | locus YAL026C, strain drs2, hits give low values 1.02 | locus YAL030W, strain snc1, hits give low values 1.01 | locus YAL040C, strain CLN3, hits give low values 1.04 | locus YBL061C, strain skt5, hits give low values 1.01 | locus YBR009C, strain hhf1, hits give low values 1.01 | locus YBR021W, strain FUR4, hits give low values 0.997 | locus YBR023C, strain chs3, hits give low values 1.01 | locus YBR171W, strain sec66, hits give low values 1.02 | locus YBR229C, strain ROT2, hits give low values 0.954 | locus YBR231C, strain swc5, hits give low values 1.01 | locus YBR279W, strain paf1, hits give low values 1.01 | locus YCL011C, strain gbp2, hits give low values 1.01 | locus YCL016C, strain dcc1, hits give low values 1.01 | locus YCL029C, strain bik1, hits give low values 0.968 | locus YCL061C, strain MRC1 (second series), hits give low values 1.01 | locus YCL061C, strain MRC1, hits give low values 1.01 | locus YCL069W, strain vba3, hits give low values 1 | locus YCR088W, strain abp1, hits give low values 1.01 | locus YDL005C, strain med2, hits give low values 1.01 | locus YDL035C, strain GPR1, hits give low values 0.973 | locus YDL040C, strain nat1, hits give low values 1 | locus YDL074C, strain BRE1, hits give low values 0.946 | locus YDL101C, strain DUN1, hits give low values 0.975 | locus YDL134C, strain PPH21, hits give low values 0.994 | locus YDL185W, strain tfp1, hits give low values 0.98 | locus YDL192W, strain arf1, hits give low values 0.986 | locus YDR001C, strain nth1, hits give low values 1 | locus YDR069C, strain doa4, hits give low values 1 | locus YDR101C, strain arx1, hits give low values 0.985 | locus YDR137W, strain rgp1, hits give low values 1.02 | locus YDR150W, strain NUM1, hits give low values 0.996 | locus YDR159W, strain sac3, hits give low values 1.01 | locus YDR162C, strain NBP2, hits give low values 0.991 | locus YDR195W, strain ref2 0.997 | locus YDR297W, strain sur2, hits give low values 1 | locus YDR318W, strain mcm21, hits give low values 0.991 | locus YDR334W, strain swr1, hits give low values 0.999 | locus YDR335W, strain msn5, hits give low values 1.01 | locus YDR363W, strain ESC2, hits give low values 1.06 | locus YDR388W, hits give low values 0.991 | locus YDR392W, strain spt3, hits give low values 0.93 | locus YDR502C, strain sam2, hits give low values 0.994 | locus YEL003W, strain gim4, hits give low values 0.997 | locus YEL037C, strain rad23, hits give low values 1.01 | locus YEL061C, strain CIN8 (second series), hits give low values 1.01 | locus YEL061C, strain CIN8, hits give low values 0.98 | locus YER002W, strain NOP16, hits give low values 0.998 | locus YER015W, strain faa2, hits give low values 0.994 | locus YER016W, strain bim1, hits give low values 1.01 | locus YER110C, hits give low values 0.952 | locus YER111C, strain swi4, hits give low values 1.01 | locus YER155C, strain BEM2 (second series), hits give low values 1 | locus YER155C, strain BEM2, hits give low values 1 | locus YER167W, strain BCK2, hits give low values 0.99 | locus YFR010W, strain ubp6, hits give low values 0.989 | locus YGL078C, strain dbp3, hits give low values 0.995 | locus YGL086W, strain mad1, hits give low values 0.976 | locus YGL167C, strain pmr1, hits give low values 1.01 | locus YGL173C, strain kem1, hits give low values 1.01 | locus YGL227W, strain vid30, hits give low values 1.02 | locus YGL240W, strain doc1, hits give low values 1 | locus YGL248W, strain PDE1, hits give low values 0.979 | locus YGL253W, strain hxk2, hits give low values 1.01 | locus YGR078C, strain PAC10, hits give low values 1.01 | locus YGR135W, strain pre9, hits give low values 0.982 | locus YGR229C, strain SMI1, hits give low values 0.985 | locus YGR252W, strain gcn5, hits give low values 0.898 | locus YHR013C, strain ard1, hits give low values 1.02 | locus YHR027C, strain rpn1, hits give low values 1 | locus YHR030C, strain SLT2, hits give low values 0.996 and 0.983 | locus YHR079C, strain IRE1 (second series), hits give low values 0.991 | locus YHR079C, strain IRE1, hits give low values 0.965 | locus YHR094C, strain hxt1, hits give low values 0.99 | locus YHR129C, strain ARP1, hits give low values 0.981 | locus YHR142W, strain chs7, hits give low values 1.02 | locus YHR200W, strain rpn10, hits give low values 0.989 | locus YIL066C, strain RNR3, hits give low values 0.978 | locus YIL073C, strain SPO22, hits give low values 0.992 | locus YIL125W, strain kgd1, hits give low values 0.996 | locus YIR030C, strain dcg1, hits give low values 0.981 | locus YJL092W, strain hpr5, hits give low values 1 | locus YJL095W, strain BCK1 (second series), hits give low values 1.01 | locus YJL095W, strain BCK1, hits give low values 0.987 and 0.984 | locus YJL115W, strain asf1, hits give low values 1.01 | locus YJL129C, strain trk1, hits give low values 1.01 | locus YJL134W, strain LCB3, hits give low values 0.993 | locus YJL154C, strain vps35, hits give low values 1.01 | locus YJL164C, strain tpk1, hits give low values 1 | locus YJL166W, strain qcr8, hits give low values 1.01 | locus YJL168C, strain set2, hits give low values 0.985 | locus YJL187C, strain SWE1 (second series), hits give low values 0.976 | locus YJL187C, strain SWE1, hits give low values 1.01 | locus YJR043C, strain POL32, hits give low values 0.988
